The values that follow come from PubChem BioAssay (EPA / NIEHS).

The structures appear in SMILES notation. Activity calls are given as the source filed them. How the source made its calls: active means hit-call score of the fitted dose curve at least 0.9, where 1 is the maximum; inactive means score below 0.9.

A short description of assay [1]: ATG_CRE_CIS: Attagene CIS-FACTORIAL HepG2 Assay for human cAMP Responsive Element (CRE) binding protein 3 (AID 2282926). Particulars: HepG2 CRE cis-reporter, Attagene multiplexed mRNA; actives raise or lower the signal. Summed up:
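Human liver HepG2, transient MRTU transfection, 24 h compound exposure. Total RNA → oligo(dT) RT → PCR → 6-FAM primer extension → HpaI cut → CE. Activity called both directions vs DMSO.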

Assay [2] has as its target CCAAT/enhancer-binding protein beta (Homo sapiens) (UniProt P17676). The assay can be described thus: ATG_C_EBP_CIS: Attagene CIS-FACTORIAL HepG2 Assay for human CCAAT/Enhancer Binding Protein (C/EBP) beta (AID 2282927). Particulars: HepG2 Attagene cis-factorial transcription factor reporter; actives raise or lower the signal. The procedure, abridged:
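Endogenous C/EBPb-driven reporter transcripts measured in transfected human HepG2 cells at 24 h via RT-PCR and capillary electrophoresis of labelled fragments. Activity fitted in both directions relative to DMSO baseline.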

The nature of assay [3]: ATG_CMV_CIS: Attagene CIS-FACTORIAL HepG2 Assay for human CMV (Internal Marker) (AID 2282928).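 Further: endpoint acts as a background internal control marker rather than a target.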 Particulars: HepG2 CMV promoter reporter, transcription factor profiling; actives raise or lower the signal. The procedure, abridged:
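After transient transfection of HepG2 with reporter transcription units driven by cis-regulatory promoters, cells receive test chemical for 24 h. Labeled reporter amplicons, digested with HpaI, are sized and quantified by capillary electrophoresis against DMSO.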

CCAAT/enhancer-binding protein beta (Homo sapiens), sequence (P17676 whole entry, looked up, the tested form may be a part): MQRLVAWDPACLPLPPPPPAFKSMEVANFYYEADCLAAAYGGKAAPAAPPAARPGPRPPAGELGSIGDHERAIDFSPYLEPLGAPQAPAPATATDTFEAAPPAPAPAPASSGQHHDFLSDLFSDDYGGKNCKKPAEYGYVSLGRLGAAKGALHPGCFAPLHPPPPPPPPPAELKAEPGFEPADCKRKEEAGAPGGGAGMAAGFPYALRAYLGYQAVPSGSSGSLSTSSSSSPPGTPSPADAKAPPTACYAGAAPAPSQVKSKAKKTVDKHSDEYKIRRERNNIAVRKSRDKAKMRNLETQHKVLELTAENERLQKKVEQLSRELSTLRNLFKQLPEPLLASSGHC

Broadly, the AC50 is the concentration giving half of the maximal activity seen. For `CCCCCCCCCCCC[N+](C)(C)CCCCCCCCCCCC`, the call in assay [1] was inactive. The results for the AC50 in assay [2] and in assay [3] were 16.4 µM (active) and 182 µM (active), respectively.

For `C=CC(=C)CC/C=C(\C)CCC=C(C)C`, the compound was called inactive in assay [1], in assay [2] and in assay [3].

As to `CCCCCCCCCCCCCC[n+]1ccccc1`, the result in assay [1], in assay [2] and in assay [3] was inactive.

Turning to `Cc1cncc(C)c1`, the compound was called inactive in assay [1], in assay [2] and in assay [3].

On to `CCOC=C(C(=O)OCC)C(=O)OCC`, for which the outcome in assay [1], in assay [2] and in assay [3] was inactive.

Consider `FC1(F)C=CC(F)(F)C1(F)F`, for which the compound was classed as inactive in assay [1], in assay [2] and in assay [3].

For `O=c1cc(-c2ccccc2)oc2ccc3ccccc3c12`, the compound was called inactive in assay [1], in assay [2] and in assay [3].

In the case of `OCCN1CN(CCO)CN(CCO)C1`, in assay [1], the AC50 was 145 µM (active). The result in assay [2] and in assay [3] was inactive.

In the case of `C=CC(C)(CCC=C(C)C)OC(C)=O` (stereo not drawn), the result in assay [1], in assay [2] and in assay [3] was inactive.

`CC(C)CCOCCC(C)C`: the compound was classed as inactive in assay [1], in assay [2] and in assay [3].

Take `O=C(O)C(=O)O`: the result in assay [1], in assay [2] and in assay [3] was inactive.

On to `C=CC(=O)OCCC(F)(F)C(F)(F)C(F)(F)C(F)(F)C(F)(F)C(F)(F)C(F)(F)C(F)(F)F`, for which the outcome in assay [1], in assay [2] and in assay [3] was inactive.

As to `CC=O`, the outcome in assay [1], in assay [2] and in assay [3] was inactive.

As to `Clc1ccc2c(Cl)ccnc2c1`, the compound was called inactive in assay [1] and in assay [2]. Also, the AC50 in assay [3] is 57.3 µM (active).

With `O=C1C=CC(=O)N1c1cccc(N2C(=O)C=CC2=O)c1`, the compound was called inactive in assay [1], in assay [2] and in assay [3].

Take `NS(=O)(=O)O`: the outcome in assay [1], in assay [2] and in assay [3] was inactive.

For `CCCCCCCCCC=CCC1CC(=O)OC1=O` (stereo not drawn), the outcome in assay [1] and in assay [2] was inactive. For the same compound, the AC50 in assay [3] is 66.8 µM (active).

With `CCCCCc1ccc(O)cc1`, the compound was classed as inactive in assay [1] and in assay [2]. In addition, the AC50 in assay [3] was 33.4 µM (active).

Turning to `CCOC(=O)c1nc(C(Cl)(Cl)Cl)n(-c2ccc(Cl)cc2Cl)n1`, the outcome in assay [1] and in assay [2] was inactive. In assay [3], the AC50 was 29.6 µM (active).

As for `Cc1ccc(N=Nc2c(O)ccc3ccccc23)c(C)c1`, the compound was classed as inactive in assay [1], in assay [2] and in assay [3].

For `CCC1CO1` (stereo not drawn), the compound was classed as inactive in assay [1], in assay [2] and in assay [3].

On to `CCCCCCCCCCCCCCCC(=O)OC`, for which the outcome in assay [1], in assay [2] and in assay [3] was inactive.

As to `CCO[Si](CCC1CCC2OC2C1)(OCC)OCC` (stereo not drawn), the result in assay [1], in assay [2] and in assay [3] was inactive.

As for `Brc1ccc(Oc2ccc(Br)cc2Br)cc1`, the result in assay [1], in assay [2] and in assay [3] was inactive.

As to `CCN(CC)CC`, the call in assay [1], in assay [2] and in assay [3] was inactive.

In the case of `Nc1ccn([C@@H]2O[C@H](CO)[C@@H](O)C2O)c(=O)n1` (stereo partly drawn), the call in assay [1], in assay [2] and in assay [3] was inactive.

Take `Cc1cc(=O)oc2cc(O)ccc12`: the outcome in assay [1], in assay [2] and in assay [3] was inactive.

`NCCN`: the compound was classed as inactive in assay [1], in assay [2] and in assay [3].

For the compound `OCC(F)(F)C(F)(F)C(F)(F)C(F)(F)C(F)(F)C(F)(F)C(F)(F)C(F)(F)C(F)(F)C(F)(F)C(F)(F)F`, the result in assay [1], in assay [2] and in assay [3] was inactive.

With `OCC1CCC(CO)CC1` (stereo not drawn), the result in assay [1], in assay [2] and in assay [3] was inactive.

For the compound `O=C1OC(=O)C(F)(F)C1(F)F`, the compound was called inactive in assay [1], in assay [2] and in assay [3].

For `O=C(O)CCC(F)(F)C(F)(F)C(F)(F)C(F)(F)C(F)(F)F`, the outcome in assay [1], in assay [2] and in assay [3] was inactive.

For `Cc1ccc(C(=O)c2ccccc2)cc1`, the result in assay [1] and in assay [2] was inactive. The AC50 in assay [3] was 61.1 µM (active).

As for `C=CC(F)(F)C(F)(F)C(F)(F)C(F)(F)F`, the compound was classed as inactive in assay [1], in assay [2] and in assay [3].

With `NNC(=O)CCCCC(=O)NN`, the compound was called inactive in assay [1], in assay [2] and in assay [3].

Consider `COC(=O)CC(C(C)=O)C(=O)OC` (stereo not drawn), for which the result in assay [1], in assay [2] and in assay [3] was inactive.

As for `CCCCCCOC(=O)c1ccc(O)cc1`, the AC50 in assay [1] was 44.2 µM (active); in assay [3], 51 µM (active). Moreover, in assay [2], the outcome was inactive.

For `O=P(O)(O)CCC(F)(F)C(F)(F)C(F)(F)C(F)(F)C(F)(F)C(F)(F)C(F)(F)C(F)(F)F`, the compound was classed as inactive in assay [1], in assay [2] and in assay [3].

As to `NC(C(F)(F)F)C(F)(F)F`, the call in assay [1], in assay [2] and in assay [3] was inactive.

Take `COc1cc(OC)nc(NC(=O)NS(=O)(=O)Nc2ccccc2C(=O)N(C)C)n1`: the compound was classed as inactive in assay [1], in assay [2] and in assay [3].

On to `Cc1cc(C(=C2C=CC(=Nc3ccc(S(=O)(=O)O)cc3)C=C2)c2ccc(Nc3ccc(S(=O)(=O)O)cc3)cc2)cc(S(=O)(=O)O)c1N`, for which the call in assay [1], in assay [2] and in assay [3] was inactive.
